The source made the active and inactive calls.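 Rule for the calls: active = inhibition of the reporter signal at or above 50%; inactive = inhibition below 50%.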
assay: inhibitors of poly I:C-induced TLR3 signaling, primary screen, cell-based, poly I:C stimulus, luciferase, 10K MLSCN set (AID 602277); conditions: HEK293-TLR3 RL24 IRF3 luciferase reporter, at 10 µM, hits give high values

inhibition, inactive:
Cn1c(SCC(=O)c2ccc(-c3ccccc3)cc2)nnc1-c1ccco1 1.41%
Cc1ccccc1NC(=O)CSc1nnc(Cc2cccn2C)n1-c1ccc(F)cc1 29.4%
CC(=O)N1CCc2c(sc(NC(=O)c3ccc(S(=O)(=O)N(C)C)cc3)c2C#N)C1 22.6%
Cc1c(NC(=O)c2nn(C)c(=O)c3ccccc23)c(=O)n(-c2ccccc2)n1C -0.356%
CCOC(=O)C1C(=O)N(C(=O)c2ccc(OC)cc2)CC1c1ccccc1 (stereo not given) 22.3%
C=CCSc1nnc(-c2cccnc2)o1 -8.9%
O=C(CCCn1c(=S)[nH]c2cc3c(cc2c1=O)OCO3)N1CCN(c2ccccc2F)CC1 -6.98%
COc1ccc(OCC(=O)Nc2ccc(N3CCOCC3)c(Cl)c2)cc1 5.62%
CCNc1ccc2c(Cl)cc(=O)oc2c1 -1.88%
Cc1cc(Br)ccc1NC(=O)CCN1C(=O)c2ccncc2C1=O 13.1%
CC(=O)Nc1ccc(S(=O)(=O)N2CCN(C(=O)CCC3CCCC3)CC2)cc1 10.7%
Cc1ccccc1NC(=O)C1CCCN(S(=O)(=O)c2cccc3cccnc23)C1 (stereo not given) 13.7%
C(#Cc1ccccc1)Cn1nnc2ccccc21 -170%
COc1ccccc1N1CCN(C/C(O)=C(\C#N)c2nc(-c3ccccc3)cs2)CC1 -1.83%
Cn1c(CN2CCOCC2)nnc1SCC(=O)NCCc1ccccc1 -42.9%
Nc1nc(CSc2nc3ccccc3[nH]2)nc(N2CCOCC2)n1 18.9%
CN1CCN(c2nc(-c3ccncc3)nc3ccccc23)CC1 15.9%
Cc1cc(=O)[nH]c(SCC(=O)NCc2ccco2)n1 20.9%
COc1ccc(NC(=O)NCCN2C(=O)C3C4C=CC(C4)C3C2=O)cc1 (stereo not given) -73.3%
CCC(=O)c1ccc(OCC(O)CN2CCN(S(=O)(=O)N3CCCCC3)CC2)cc1 (stereo not given) 9.85%
O=C(c1cccs1)N(Cc1ccco1)Cc1cc2ccccc2[nH]c1=O -8.09%
COc1cccc(NC(=O)C2CCN(c3ncccn3)CC2)c1 -6.34%
CC(=O)Nc1ccc(-c2nn[nH]n2)cc1Cl 12.5%
COc1cccc(N(C(=O)c2ccco2)C(C(=O)NC2CCCC2)c2ccc(N(C)C)cc2)c1 (stereo not given) 15.9%
CCN(CC)C(=O)C1CCC(CNS(=O)(=O)c2cccc3cccnc23)CC1 (stereo not given) 16.8%
COc1ccc(C(=O)COC(=O)CCn2nnc(-c3cccs3)n2)cc1 -7.1%
Fc1cccc(-c2cc3nc4c(c(N5CCN(c6cnccn6)CC5)n3n2)CCCC4)c1 -16.1%
Cc1ccc(Nc2cc(C)nc3ncnn23)c(Cl)c1 18.4%
O=C1CCC(c2ccccc2)N1C(=O)c1cccnc1 (stereo not given) 9.24%
CC1CCc2c(sc3c2C2=NS(=O)(=O)CCN2C=N3)C1 (stereo not given) 33.3%
CCn1c(SCc2nc(-c3cccs3)no2)nnc1-c1c[nH]c2ccccc12 13.6%
CC(CN1CCCCC1)OC(=O)c1ccc2c(c1)OCO2 (stereo not given) -0.512%
CN1CCN(S(=O)(=O)c2ccc(NC(=O)Nc3cccc(Cl)c3)cc2)CC1 -11.1%
CCC(C)OC(=O)c1[nH]c2c(c1C)C(=O)CC(c1ccc(N(C)C)cc1)C2 (stereo not given) -143%
COc1cccc(C=Nc2ccc3c(c2)OCCO3)c1O -2.51%
O=C(Cn1ncc2c1-c1ccccc1OC2)Nc1ccc(Cl)cn1 29.8%
CCOC(=O)c1c(C)n(C)c2c(C)cc(O)c(OC(C)=O)c12 -2.25%
COc1ccccc1CCNC(=O)C1CCCO1 (stereo not given) -9.53%
CCCSc1nnc2nc3c(nn12)c1ccccc1n3C 27.8%
CCN(CCNC(=O)C1CCN(S(=O)(=O)c2cccc3cccnc23)CC1)c1ccccc1 12.7%

Source: PubChem BioAssay
